Assay outcomes from PubChem.
G9a block = blocks human histone lysine methyltransferase G9a; G9a H3K9 monomethylation, AlphaScreen, 2 h; Potency, µM (series often up to 102 µM), for the others: at the top dose activity, negative = inhibition, hits mostly inhibitors; 350,000 compounds, 8.8% hits; AID 504332; note: potency is the fitted concentration of half-maximal effect; % is set by controls: 0 for no effect and ±100 for the full control effect; nearly all actives have a fitted effect of over 75% in size
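Using a bead-based AlphaScreen, monomethylated H3K9 product from 2 h room-temperature reactions (G9a 20 nM, peptide 500 nM, SAM 20 uM) was detected with 0.5 ug/mL rabbit anti-H3K9me1 antibody.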
PLK1 PBD block = inhibitors of human PLK1 polo-box domain binding; P53350; Plk1 PBD binding of FITC phosphopeptide, fluorescence polarization; Potency, µM, inactives show max response, negative = inhibition, usual class: inhibitors; 360,000 compounds, 2.8% hits; AID 720504; note: potency is the fitted concentration of half-maximal effect; series mostly up to about 57 µM; % is set by controls: 0 for no effect and ±100 for the full control effect; nearly all actives have a fitted effect of over 65% in size
JMJD2A Tudor = blocks the human JMJD2A Tudor domain | Potency, µM (titrated, usually from 114 µM), inactives show at the top dose activity change, negative = inhibition, actives largely listed as inhibitors | O75164 | AID 504339 | AlphaScreen JMJD2A-Tudor / H3K4me3 peptide binding | 390,000 compounds, 4.4% hits; note: potency is the fitted concentration of half-maximal effect; % is set by controls: 0 for no effect and ±100 for the full control effect; nearly all actives have a fitted effect of over 50% in size
BAZ2B inh = inhibitors of human BAZ2B bromodomain | Q9UIF8 | AlphaScreen BAZ2B-H3K14Ac peptide displacement | Potency, µM (doses to about 114 µM), inactives show top-dose activity change, negative = inhibition, most hits filed as inhibitors | 360,000 compounds, 4.4% hits; note: potency is the fitted concentration of half-maximal effect; % is set by controls: 0 for no effect and ±100 for the full control effect; nearly all actives have a fitted effect of over 60% in size
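Complex of BAZ2B and biotin-H3K14Ac (50 nM apiece) forms over 30 min at RT, then faces library compounds up to 110 uM for another 30 min; AlphaScreen beads added, 20 min dark incubation, luminescence read.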
PI5P4Ka inh = inhibitors of human PI5P4K alpha | max response, % | P48426 | 330,000 compounds, 1.2% hits | AID 652105 | PI5P4Kalpha enzyme, ADP-Glo luminescence, 60 min; active compounds read low; active = max response of -50% or lower; inconclusive = between -30% and -50%; inactive = -30% or higher; note: value at the top dose of about 77 µM; % is set by controls: 0 for no effect and ±100 for the full control effect
Target sequence (P48426 whole entry, looked up): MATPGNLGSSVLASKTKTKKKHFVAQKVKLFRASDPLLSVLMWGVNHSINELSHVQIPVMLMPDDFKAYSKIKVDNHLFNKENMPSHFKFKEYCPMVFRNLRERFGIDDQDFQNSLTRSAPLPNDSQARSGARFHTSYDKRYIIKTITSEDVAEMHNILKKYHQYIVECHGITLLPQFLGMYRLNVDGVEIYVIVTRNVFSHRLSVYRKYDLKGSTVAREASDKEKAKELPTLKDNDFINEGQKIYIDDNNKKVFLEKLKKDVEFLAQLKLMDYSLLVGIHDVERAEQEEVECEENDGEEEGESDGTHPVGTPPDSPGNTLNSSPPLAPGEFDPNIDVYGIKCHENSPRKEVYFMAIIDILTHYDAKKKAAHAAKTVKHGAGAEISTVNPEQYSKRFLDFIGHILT
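PI5P4Kalpha ADP-Glo assay; 5 microM ATP final; 60 min RT reaction; HEPES pH 7.4/EGTA/CHAPS, 5% DMSO; controls lacking substrate or enzyme; luminescent end-point.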
HP1b chromo inh = inhibitors of HP1-beta chromodomain binding to methylated histone tails; AID 540317; AlphaScreen HP1-beta / biotin-H3K9me3 peptide binding; P83916; Potency, µM (doses to about 114 µM), without a hit: top-dose activity change, negative = inhibition, actives largely listed as inhibitors; 390,000 compounds, 0.56% hits; note: potency is the fitted concentration of half-maximal effect; nearly all actives have a fitted effect of over 70% in size
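Compound inhibition of the preformed complex between 50 nM HP1-beta and 50 nM biotinylated H3K9me3 peptide was read by AlphaScreen. Buffer was PBS pH 7.4 with 0.01% Tween-20. Incubations ran 30 min at room temperature, with 10 ug/mL donor/acceptor beads.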
* marks the source's active call; other numbers are inactive results; ? = inconclusive; . = not tested or not shown; [ ] = dose if it differs, or a comment. Most compounds without a hit are left out; they make up all but 12% or so of the library. Unless noted, calls come from the whole dose curve; as a rule, active = well fitted curve in the direction sought with a large enough effect; inconclusive = small, poorly fitted or top-dose-only effect, or another doubt; inactive = no such curve, though single readings can be large; an effect the other way counts as inactive or inconclusive.

SMILES	G9a block	PLK1 PBD block	JMJD2A Tudor	BAZ2B inh	PI5P4Ka inh	HP1b chromo inh
O=C(NCCc1nc2ccccc2[nH]1)/C(=C/c1ccc(F)cc1)NC(=O)c1ccco1	20.4%	-6.8%	-6.0%	-3.5%	0.1	29.1%
O=C(NCc1cccs1)c1csc([C@@H]2O[C@H](CO)[C@H](O)[C@H](O)[C@H]2O)n1	.	-10.7%	.	.	1.7	.
O=C1N=C(N2CCOCC2)S/C1=C\c1ccc(OS(=O)(=O)c2ccccc2)cc1	?	-9.6%	-32.0%	-19.0%	3.0	28.1%
Cc1ccc(CCNC(=O)CS(=O)Cc2nc(-c3ccccc3Cl)oc2C)cc1 (configuration not stated)	50.1µM*	-27.2%	2.3%	-27.1%	-0.1	69.2%
CCCOC(=O)c1cccc(Nc2nc(CCC)cc(=O)[nH]2)c1	-45.6%[59 µM]	.	-10.1%	-8.7%	.	31.0%
O=C(Oc1oc(-c2ccco2)nc1C=Nc1ccccc1)c1ccoc1	7.08µM*	4.74µM*	-23.8%	-18.5%	.	29.4%
Cc1ccc2nc(-c3cccc(S(=O)(=O)N4CC(C)OC(C)C4)c3)cn2c1 (configuration not stated)	-12.6%	18.9µM*	?	-36.9%	-21.7	16.1%
CC(=O)c1c(C)[nH]c(C(=O)Nc2nccs2)c1C	8.1%	0.8%	22.4µM*	?	1.5	-10.5%
OC[C@@H]1CN(Cc2ccc(-c3ccccc3)cc2)C[C@H](n2cnc3c(N4CCOCC4)ncnc32)O1	.	8.4%	.	.	9.2	.
CN(C)c1ccccc1C(=O)N1CCCC(C(=O)c2ccc3ccccc3c2)C1 (configuration not stated)	50.1µM*	-17.1%	?	?	14.4	-3.5%
O=[N+]([O-])c1ccccc1Sc1nccn1Cc1ccccc1	50.1µM*	1.6%	?	?	7.7	0.1%
COc1cc(/C=C2/C(=O)NN(c3ccc(Cl)cc3)C2=O)ccc1OC(=O)c1ccco1	?	2.67µM*	?	?	?	-35.3%
CCOc1cc(CNCCO)ccc1OCC(=O)NC(C)(C)C	17.1%[59 µM]	23.8µM*	-18.8%[11.4 µM]	?	-7.1	12.9%
CC(=O)N1CCN(c2ccc(NS(=O)(=O)c3ccc4c(c3)CC(=O)N4)cc2)CC1	.	.	126µM*	.	.	.
COC(=O)C1=C(C)N(Cc2ccc(C)cc2)C(=O)C1	-8.3%	-0.3%	-0.7%	1.3%	.	24.9%
CCN(CCNC(=O)C1CCN(Cc2nc(-c3cccc(Cl)c3)oc2C)CC1)c1ccccc1	?	2.8%	39.8µM*	39.8µM*	26.8	?
O=C1C(Cl)=C(NC(=O)c2ccccc2)C(=O)C(Cl)=C1NC(=O)c1ccccc1	1.26µM*	1.34µM*	0.708µM*	?	-83.8*	3.55µM*
CCCNC(=O)C1(C)CCCN(C(=O)c2cccc(Cl)c2)C1 (configuration not stated)	.	-0.3%	.	.	-0.2	.
Nc1ccc(CCn2ccnc2)cc1	-11.6%	2.5%	79.4µM*	44.7µM*	6.3	36.7%
Cc1ccc(N(C(=O)c2snc(C(N)=O)c2N)C(C(=O)NC2CCCC2)c2ccco2)cc1 (configuration not stated)	5.5%	-9.8%	-16.4%	-30.5%	8.2	5.9%
Cc1ccc(Oc2cc(NN3CCCCC3)c([N+](=O)[O-])cc2[N+](=O)[O-])c(Cl)c1	?	-11.2%	?	?	2.6	?
CCNc1nc(-c2ccc(Cl)cc2)cs1	?	-20.1%	-27.7%	?	0.8	-20.0%
CCCCNC(=S)NCc1ccc2[nH]c3c(c2c1)CCCC3	?	-8.2%	39.8µM*	.	-6.7	?
C[C@H]1Cn2cnc(C(=O)Nc3ccccc3)c2C(=O)N1	.	0.7%	.	.	0.3	.
CCOC(=O)C1CCCN(CC(O)COCc2ccc3c(c2)OCO3)C1 (configuration not stated)	11.2µM*	-11.6%	1µM*	56.2µM*	7.8	?
COc1ccc(NC(=O)[C@H](C)NC(=O)C2CCN(S(=O)(=O)c3ccc(OC)cc3)CC2)cc1	-9.7%[0.501 µM]	-13.0%	-6.2%	-3.9%	-9.3	20.9%
C/C=C/c1cccc(-c2nc(C(=O)N3CCOCC3)cc3c2[C@H](CCO)N(C(=O)NC(C)C)C3)c1	.	-11.2%	.	.	-2.1	.
